Results filed as inconclusive are left out. Entries that show only a call come without a potency. A number with no mark means an inactive call. Activity calls are given as the source filed them. Calls come from the whole dose curve; as a rule, active = well fitted inhibition curve with a large enough effect; inconclusive = small, poorly fitted or top-dose-only effect; inactive = flat fitted curve, though single readings scatter. Residues, ends and D or L forms follow the SMILES beside them. *: point of attachment. Cbz = O=C(OCc1ccccc1)*
Biological target: Glutathione peroxidase 1 (Homo sapiens) (UniProt P07203)
Sequence (P07203 whole entry, looked up): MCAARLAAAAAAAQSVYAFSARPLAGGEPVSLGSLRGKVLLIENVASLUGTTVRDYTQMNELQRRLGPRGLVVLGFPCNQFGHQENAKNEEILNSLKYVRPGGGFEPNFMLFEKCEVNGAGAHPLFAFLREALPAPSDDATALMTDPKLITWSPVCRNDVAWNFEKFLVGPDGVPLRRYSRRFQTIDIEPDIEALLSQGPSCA
Test: Primary qHTS Assay for Inhibitors of Recombinant Selenoprotein Glutathione Peroxidase 1 (GPX1) (AID 1845191); note: nearly all actives have a fitted effect of over 65% in size
Conditions: recombinant GPX1, GR-coupled NADPH fluorescence, 15 min; series mostly up to 48.8 µM; activity, negative = inhibition: at the top concentration
Source text: Assay Provider: Elias S.J. Arner MD PhD.
Department of Medical Biochemistry and Biophysics
Karolinska Institutet, Solna, Stockholm, Sweden
Selenoprotein glutathione peroxidases (GPX), like the ubiquitously expressed GPX1 and the ferroptosis modulator GPX4, enact their antioxidant activities by reducing hydroperoxides using glutathione. […] GPX1 and GPX4 inhibitors have thus shown promise as anti-cancer agents. Existing inhibitors are often promiscuous, or modulate GPX activity only indirectly, so novel direct inhibitors identified through screening against GPX1 and GPX4 could be valuable. Here, we developed optimized glutathione reductase (GR)-coupled GPX assays for the biochemical high-throughput screen (HTS) of almost 12,000 compounds with known mechanisms of action. Initial hits were triaged using a GR counter-screen, assessed for isoform specificity using a separate GPX2 assay, and were assessed for general selenocysteine-targeting activity using a thioredoxin reductase (TXNRD1) assay. With this suite of assays, we identified novel GPX1/GPX2- and GPX4-specific inhibitors and can here present a validated pipeline for future discovery research for selenoprotein-targeting agents.
SEQUENCE No. (e.g., 1, 2, 3, etc.); […] (e.g., Cells, Incubation, Reagent, etc.); VALUE; DESCRIPTION.
1; Reagent 1; 3 uL; GPx1 enzyme or no enzyme control in 1536-well, black, solid Greiner assay plate.
2; Compound; 25 nL; Kalypsis pin tool (Wako USA) equipped with a 1536-well pin head.
3; Incubation; 30 min; room temperature.
4; Reagent 2; 1 uL; 10 nM GPX1, 1 mM GSH, 0.5 mM CHP, 0.5 mM NADPH, 100 nM GR, 0.01% BSA substrate
5; Detection; Fluorescence; ViewLux microplate reader, excitation 340 nm and emission 450 nm.
6; Incubation; 15 min; room temperature.
7; Detection; Fluorescence; ViewLux microplate reader, excitation 340 nm and emission 450 nm.
NOTES (numbers refer to Sequence numbers above)
1. 3 uL of 16.66 nM GPX1 and 0.016% BSA in assay buffer (50 mM Tris-HCl, 2 mM EDTA (pH 7.5), 150 mM NaCl) was added to columns 3-48 of 1536-well assay plates using a BioRAPTR Flying Reagent Dispenser (Let's Go Robotics (LGR), Carlsbad, CA). A no-enzyme control (0.01% BSA in TES assay buffer) was added to columns 1-2.
2. 25 nL of test compounds and DMSO controls were added to each well with a pin tool (Kalypsys).
3. The assay plates were incubated for 30 minutes at room temperature.
4. 1 uL of master mix (500 nM glutathione reductase (GR), 5 mM reduced glutathione (GSH), 2.5 mM NADPH in assay buffer) was added. 1 uL of cumene hydroperoxide (CHP) ([2.5 mM] in 50% EtOH) was then added within 5 minutes to initiate the reaction. Final concentrations were: 10 nM GPX1, 1 mM GSH, 0.5 mM CHP, 0.5 mM NADPH, 100 nM GR, 0.01% BSA.
5. Initial fluorescence readout (t=0) at 340/450 nm was measured using a ViewLux multimodal detector (PerkinElmer, Waltham, MA).
7. Endpoint fluorescence readout (t=15) at 340/450 nm was measured 15 min after room temperature incubation.
Potency is the fitted concentration of half-maximal effect.

SMILES	activity, negative = inhibition	outcome	Potency
Cn1cnc(=N)c2[nH]cnc21	0.589% [at 98.3 µM]		
COc1cccc2c1C(=O)c1c(O)c3c(c(O)c1C2=O)C[C@@](O)(C(=O)CO)C[C@@H]3O[C@H]1C[C@H](N)[C@@H](O)[C@H](C)O1		inactive	
Cc1ccccc1C(=O)Nc1ccc(C(=O)N2CCCC(O)c3cc(Cl)ccc32)c(C)c1 (stereo not given)	1.55%		
CCCc1nc(C(C)(C)O)c(C(=O)O)n1Cc1ccc(-c2ccccc2-c2nn[nH]n2)cc1			inactive
CNC(=O)Nc1ccc(-c2nc(N3CC4CCC(C3)O4)c3cnn(C4CCC5(CC4)OCCO5)c3n2)cc1		inactive	
CCN(CC)CCCCNc1ncc2c(n1)N(C)C(=O)N(c1c(Cl)c(OC)cc(OC)c1Cl)C2		inactive	
Cn1c(Nc2ccc(C(F)(F)F)cc2)nc2cc(Oc3ccnc(-c4ncc(C(F)(F)F)[nH]4)c3)ccc21		inactive	
Cn1cc(-c2cnn3c(N)c(Br)c([C@H]4CCCNC4)nc23)cn1			inactive
NC(=NCCCCCCN=C(N)N=C(N)Nc1ccc(Cl)cc1)N=C(N)Nc1ccc(Cl)cc1		inactive	
C[N+]1(C)[C@@H]2C[C@@H](OC(=O)C(O)(c3cccs3)c3cccs3)C[C@H]1[C@@H]1O[C@@H]12	-15.9%		
Cc1ccc(-n2[nH]c(C)c(N=Nc3cccc(-c4cccc(C(=O)O)c4)c3O)c2=O)cc1C			inactive
Oc1cc2c(cc1O)C1c3ccc(O)c(O)c3OCC1(O)C2 (stereo not given)		inactive	
C=C[C@@H]1CN2CCC1C[C@H]2[C@H](O)c1ccnc2ccc(OC)cc12 (stereo not given in full)		inactive	
Nc1ccn(C2CO[C@H](CO)O2)c(=O)n1 (stereo not given in full)		inactive	
O=C(c1ccc(F)cc1)N1CCC[C@H](c2nc(-c3ccc(F)cc3)no2)C1			inactive
O=C(Nc1nnc(-c2ccco2)o1)c1cc(-c2ccccc2)nc2ccccc12	1.72%		
Cc1coc2c1C(=O)C(=O)c1c-2ccc2c(C)cccc12		inactive	
C[C@@H]1C(=O)O[C@H]2CC34[C@H]5C[C@@H](C(C)(C)C)C36[C@H](OC(=O)[C@@H]6O)O[C@@]4(C(=O)O5)[C@]21O (stereo not given in full)	-3.12%		
CCNC(=O)c1cc2c(-c3cc(OCCN4CCCC4)c(Cl)cc3Cl)nc(N)nc2s1	-7.71% [at 27.7 µM]		
N#CNC(=NCCCCCCOc1ccc(Cl)cc1)Nc1ccncc1	-0.166%		

SMILES	activity, negative = inhibition	outcome	Potency
C=C(C)[C@@H]1CC[C@]2(C(=O)O)CC[C@]3(C)[C@H](CC[C@@H]4[C@@]5(C)CC[C@H](O)C(C)(C)[C@@H]5CC[C@]43C)[C@@H]12		inactive	
CC(C)[C@H](CO)Nc1nc(Nc2cccc(Cl)c2)c2ncn(C(C)C)c2n1		inactive	
CC(C)C[C@@H](C=O)NC(=O)[C@H](CC(C)C)NC(=O)[C@H](CC(C)C)NC(=O)OCc1ccccc1 (Cbz-Leu-Leu-Leu-aldehyde)		inactive	
CCOC(=O)[C@@H](N)Cc1ccc(-c2cc(O[C@H](c3ccc(Cl)cc3-n3ccc(C)n3)C(F)(F)F)nc(N)n2)cc1			inactive
CC(C)c1cnn2c(NCc3ccccc3)cc(NCCCCCCN)nc12		inactive	
CC(C(C)N1CC(=O)NC(=O)C1)N1CC(=O)NC(=O)C1 (stereo not given)		inactive	
COc1cccc2c1C(=O)c1c(O)c3c(c(O)c1C2=O)C[C@@](O)(C(=O)CO)C[C@@H]3O[C@H]1C[C@H](N)[C@H](OC2CCCCO2)[C@H](C)O1 (stereo not given in full)	-6.37%		
Cc1cc(Nc2ncc3c(n2)N(C)C(=O)N(c2cc(NC(=O)c4cccc(C(F)(F)F)c4)ccc2C)C3)n(C)n1		inactive	
CCC(C(=O)O)C1CCC(C)C(C(C)C(O)C(C)C(=O)C(CC)C2OC3(C=CC(O)[C@@]4(CC[C@](C)(C5CC[C@@](O)(CC)C(C)O5)O4)O3)C(C)CC2C)O1 (stereo not given in full)			inactive
COc1ccc(C[C@@H](C)[C@@H](C)Cc2ccc(OC)c(OC)c2)cc1OC		inactive	
Cc1cncc2cccc(S(=O)(=O)N3CCCN(C(=O)CN)C[C@@H]3C)c12		inactive	
Cc1ncc(-c2ccnc(Nc3ccc(S(C)(=O)=O)cc3)n2)n1C(C)C			inactive
Cn1cnc2c(F)c(Nc3ccc(Br)cc3F)c(C(=O)NOCCO)cc21	-4.74%		
N#Cc1cc(NC(=O)Nc2nnc(-c3ccncc3)s2)ccc1-c1cn[nH]c1		inactive	
Cn1cc(C2=C(c3c4n(c5ccccc35)CCC(CN)C4)C(=O)NC2=O)c2ccccc21 (stereo not given)		inactive [at 9.52 µM]	
Cn1cc(-c2ccc3ncc(Cc4ccc5ncccc5c4)n3n2)cn1	2.37%		
O=C1c2cccc(O)c2C(=O)c2c(O)cc(CO)cc21			4.09 µM (active)
CC(Oc1ccc(O)cc1)(P(=O)(O)O)P(=O)(O)O	-25.1%		
Cn1cc(C[C@@H](N)C(=O)O)c2ccccc21		inactive [at 9.52 µM]	
C[C@H]1COc2c(N3CCN(C)CC3)c(F)cc3c(=O)c(C(=O)O)cn1c23		inactive	

From PubChem BioAssay (NCATS)
